Data published in ChEMBL document CHEMBL1961873, “Compounds: GSK PKIS; Assays: Nanosyn kinase panel” (2012).
“And” between values parts separate entries of the source, which are not always exact repeats. Identical values can stand only once.

Assays:
[1] = test system: Proto-oncogene tyrosine-protein kinase receptor Ret (Homo sapiens), P07949 [Y791F]; settings: at 1 µM
[2] = biological target: Macrophage-stimulating protein receptor (Homo sapiens) (UniProt Q04912); settings: at 0.1 µM
[3] = biological target: Macrophage-stimulating protein receptor (Homo sapiens) (UniProt Q04912); settings: at 1 µM
[4] = biological target: Proto-oncogene tyrosine-protein kinase ROS (Homo sapiens) (UniProt P08922); settings: at 0.1 µM
Sequence of Proto-oncogene tyrosine-protein kinase ROS (Homo sapiens) (P08922 whole entry): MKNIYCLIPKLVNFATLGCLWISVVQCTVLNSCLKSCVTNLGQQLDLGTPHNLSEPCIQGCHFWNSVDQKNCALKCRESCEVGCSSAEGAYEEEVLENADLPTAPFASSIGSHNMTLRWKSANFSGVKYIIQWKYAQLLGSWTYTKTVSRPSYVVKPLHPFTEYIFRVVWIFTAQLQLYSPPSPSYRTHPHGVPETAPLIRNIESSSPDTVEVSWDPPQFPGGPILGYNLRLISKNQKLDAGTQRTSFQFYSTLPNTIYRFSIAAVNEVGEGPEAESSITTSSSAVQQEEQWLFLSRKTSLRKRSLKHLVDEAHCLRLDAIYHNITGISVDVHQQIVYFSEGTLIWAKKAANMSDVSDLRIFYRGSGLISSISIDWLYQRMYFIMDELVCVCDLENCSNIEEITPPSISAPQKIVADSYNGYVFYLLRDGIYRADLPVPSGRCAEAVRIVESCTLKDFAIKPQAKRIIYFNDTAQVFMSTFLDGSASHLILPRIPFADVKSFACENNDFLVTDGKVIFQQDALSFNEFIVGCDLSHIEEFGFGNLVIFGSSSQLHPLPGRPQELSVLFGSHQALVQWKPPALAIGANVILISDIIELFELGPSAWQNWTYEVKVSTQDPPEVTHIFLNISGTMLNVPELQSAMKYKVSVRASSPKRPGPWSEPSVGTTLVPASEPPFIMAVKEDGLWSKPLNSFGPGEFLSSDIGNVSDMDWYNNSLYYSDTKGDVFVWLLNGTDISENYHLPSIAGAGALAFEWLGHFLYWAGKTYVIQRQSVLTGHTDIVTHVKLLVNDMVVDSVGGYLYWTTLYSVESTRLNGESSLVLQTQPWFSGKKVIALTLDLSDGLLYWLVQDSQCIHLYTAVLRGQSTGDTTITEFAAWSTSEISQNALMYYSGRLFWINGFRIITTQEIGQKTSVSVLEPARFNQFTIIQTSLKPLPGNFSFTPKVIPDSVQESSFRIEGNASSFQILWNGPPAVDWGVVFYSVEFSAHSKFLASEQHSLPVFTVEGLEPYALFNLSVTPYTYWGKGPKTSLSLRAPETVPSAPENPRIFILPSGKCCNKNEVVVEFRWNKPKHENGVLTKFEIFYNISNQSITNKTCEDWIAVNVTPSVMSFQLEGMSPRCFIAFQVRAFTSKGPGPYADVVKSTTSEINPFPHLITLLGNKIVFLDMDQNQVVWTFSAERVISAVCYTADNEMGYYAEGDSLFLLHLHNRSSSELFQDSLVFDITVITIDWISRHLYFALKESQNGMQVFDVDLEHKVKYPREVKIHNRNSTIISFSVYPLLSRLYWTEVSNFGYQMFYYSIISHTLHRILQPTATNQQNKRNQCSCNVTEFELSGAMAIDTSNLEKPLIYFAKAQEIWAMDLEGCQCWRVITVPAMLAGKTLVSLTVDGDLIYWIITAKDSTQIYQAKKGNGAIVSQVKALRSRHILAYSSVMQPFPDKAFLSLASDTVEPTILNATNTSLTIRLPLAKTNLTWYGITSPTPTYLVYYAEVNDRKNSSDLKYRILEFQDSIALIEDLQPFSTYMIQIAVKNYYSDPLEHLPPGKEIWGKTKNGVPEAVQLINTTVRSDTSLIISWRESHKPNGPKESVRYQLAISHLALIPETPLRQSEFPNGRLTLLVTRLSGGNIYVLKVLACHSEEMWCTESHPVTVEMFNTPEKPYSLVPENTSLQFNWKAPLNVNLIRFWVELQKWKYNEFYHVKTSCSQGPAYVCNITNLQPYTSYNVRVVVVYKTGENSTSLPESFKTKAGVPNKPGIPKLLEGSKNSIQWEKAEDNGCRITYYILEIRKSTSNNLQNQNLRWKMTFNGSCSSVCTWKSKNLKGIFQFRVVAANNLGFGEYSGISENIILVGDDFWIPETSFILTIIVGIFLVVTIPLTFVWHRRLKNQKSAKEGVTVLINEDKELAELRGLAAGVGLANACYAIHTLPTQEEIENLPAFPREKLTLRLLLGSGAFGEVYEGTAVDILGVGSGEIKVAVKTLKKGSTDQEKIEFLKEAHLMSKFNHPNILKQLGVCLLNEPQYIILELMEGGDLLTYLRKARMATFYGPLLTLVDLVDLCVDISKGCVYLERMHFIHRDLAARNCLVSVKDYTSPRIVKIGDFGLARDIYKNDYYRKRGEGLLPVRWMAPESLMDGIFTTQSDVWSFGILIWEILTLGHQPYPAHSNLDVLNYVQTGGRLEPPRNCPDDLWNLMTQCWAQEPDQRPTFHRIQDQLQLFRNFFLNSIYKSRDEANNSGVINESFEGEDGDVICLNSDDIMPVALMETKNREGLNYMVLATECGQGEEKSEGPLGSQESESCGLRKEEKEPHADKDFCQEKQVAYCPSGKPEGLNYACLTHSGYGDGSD

[5] = biological target: Proto-oncogene tyrosine-protein kinase ROS (Homo sapiens) (UniProt P08922); settings: at 1 µM
[6] = biological target: Proto-oncogene tyrosine-protein kinase Src (Homo sapiens) (UniProt P12931); settings: at 0.1 µM
Sequence of Proto-oncogene tyrosine-protein kinase Src (Homo sapiens) (P12931 2-536 limits assumed): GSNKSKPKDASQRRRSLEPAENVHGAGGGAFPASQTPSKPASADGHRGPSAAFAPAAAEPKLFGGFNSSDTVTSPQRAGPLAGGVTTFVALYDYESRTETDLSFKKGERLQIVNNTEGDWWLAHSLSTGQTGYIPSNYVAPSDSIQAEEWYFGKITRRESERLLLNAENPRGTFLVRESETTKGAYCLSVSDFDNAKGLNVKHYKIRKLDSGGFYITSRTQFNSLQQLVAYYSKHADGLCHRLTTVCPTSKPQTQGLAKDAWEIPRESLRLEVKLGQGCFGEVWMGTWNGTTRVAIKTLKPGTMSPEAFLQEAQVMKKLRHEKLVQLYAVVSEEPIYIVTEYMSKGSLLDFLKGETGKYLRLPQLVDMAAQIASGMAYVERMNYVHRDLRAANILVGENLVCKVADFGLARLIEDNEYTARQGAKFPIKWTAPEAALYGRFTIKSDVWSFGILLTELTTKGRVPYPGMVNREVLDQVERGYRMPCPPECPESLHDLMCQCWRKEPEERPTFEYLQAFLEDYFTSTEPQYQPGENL

[7] = biological target: Proto-oncogene tyrosine-protein kinase Src (Homo sapiens) (UniProt P12931); settings: at 1 µM
[8] = biological target: Tyrosine-protein kinase Srms (Homo sapiens) (UniProt Q9H3Y6); settings: at 0.1 µM
Sequence of Tyrosine-protein kinase Srms (Homo sapiens) (Q9H3Y6 whole entry): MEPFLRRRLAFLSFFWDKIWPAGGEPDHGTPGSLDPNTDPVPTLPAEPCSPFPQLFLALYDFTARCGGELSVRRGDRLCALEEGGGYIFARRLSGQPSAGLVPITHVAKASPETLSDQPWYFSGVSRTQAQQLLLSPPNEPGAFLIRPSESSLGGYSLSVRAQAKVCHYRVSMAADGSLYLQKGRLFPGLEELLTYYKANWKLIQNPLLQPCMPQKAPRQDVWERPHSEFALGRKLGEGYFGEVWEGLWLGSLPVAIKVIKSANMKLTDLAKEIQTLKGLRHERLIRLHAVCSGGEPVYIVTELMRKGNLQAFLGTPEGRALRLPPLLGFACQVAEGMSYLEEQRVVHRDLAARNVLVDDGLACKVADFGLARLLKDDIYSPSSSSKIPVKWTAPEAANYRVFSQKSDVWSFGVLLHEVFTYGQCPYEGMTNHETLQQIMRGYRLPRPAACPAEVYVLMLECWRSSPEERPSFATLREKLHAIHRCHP

[9] = biological target: Tyrosine-protein kinase Srms (Homo sapiens) (UniProt Q9H3Y6); settings: at 1 µM
[10] = biological target: Tyrosine-protein kinase SYK (Homo sapiens) (UniProt P43405); settings: at 0.1 µM
[11] = biological target: Tyrosine-protein kinase SYK (Homo sapiens) (UniProt P43405); settings: at 1 µM
[12] = biological target: T1, Tyrosine-protein kinase Tec (Homo sapiens) (UniProt P42680); settings: at 0.1 µM
T1 sequence (whole entry): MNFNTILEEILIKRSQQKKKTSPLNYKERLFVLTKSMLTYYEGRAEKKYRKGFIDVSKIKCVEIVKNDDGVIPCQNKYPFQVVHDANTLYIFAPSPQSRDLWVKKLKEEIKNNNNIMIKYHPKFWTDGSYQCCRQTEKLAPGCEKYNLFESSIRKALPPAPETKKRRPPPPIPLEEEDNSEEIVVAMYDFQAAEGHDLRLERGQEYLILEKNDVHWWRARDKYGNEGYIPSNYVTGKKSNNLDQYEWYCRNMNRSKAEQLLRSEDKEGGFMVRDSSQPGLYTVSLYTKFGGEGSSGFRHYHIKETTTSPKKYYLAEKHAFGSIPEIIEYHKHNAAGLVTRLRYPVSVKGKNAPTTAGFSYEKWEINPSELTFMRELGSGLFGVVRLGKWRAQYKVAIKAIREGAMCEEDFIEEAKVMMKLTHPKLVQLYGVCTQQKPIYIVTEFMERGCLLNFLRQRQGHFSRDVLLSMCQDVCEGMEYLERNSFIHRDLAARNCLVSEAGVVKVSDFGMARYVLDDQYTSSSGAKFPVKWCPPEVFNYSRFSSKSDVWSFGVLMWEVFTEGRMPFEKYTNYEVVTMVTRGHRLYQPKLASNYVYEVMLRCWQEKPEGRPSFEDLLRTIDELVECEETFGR

[13] = biological target: T1, Tyrosine-protein kinase Tec (Homo sapiens); settings: at 1 µM
[14] = biological target: Angiopoietin-1 receptor (Homo sapiens) (UniProt Q02763); settings: at 0.1 µM
[15] = biological target: Angiopoietin-1 receptor (Homo sapiens) (UniProt Q02763); settings: at 1 µM
[16] = biological target: T2, Non-receptor tyrosine-protein kinase TNK1 (Homo sapiens) (UniProt Q13470); settings: at 0.1 µM
T2 sequence (whole entry): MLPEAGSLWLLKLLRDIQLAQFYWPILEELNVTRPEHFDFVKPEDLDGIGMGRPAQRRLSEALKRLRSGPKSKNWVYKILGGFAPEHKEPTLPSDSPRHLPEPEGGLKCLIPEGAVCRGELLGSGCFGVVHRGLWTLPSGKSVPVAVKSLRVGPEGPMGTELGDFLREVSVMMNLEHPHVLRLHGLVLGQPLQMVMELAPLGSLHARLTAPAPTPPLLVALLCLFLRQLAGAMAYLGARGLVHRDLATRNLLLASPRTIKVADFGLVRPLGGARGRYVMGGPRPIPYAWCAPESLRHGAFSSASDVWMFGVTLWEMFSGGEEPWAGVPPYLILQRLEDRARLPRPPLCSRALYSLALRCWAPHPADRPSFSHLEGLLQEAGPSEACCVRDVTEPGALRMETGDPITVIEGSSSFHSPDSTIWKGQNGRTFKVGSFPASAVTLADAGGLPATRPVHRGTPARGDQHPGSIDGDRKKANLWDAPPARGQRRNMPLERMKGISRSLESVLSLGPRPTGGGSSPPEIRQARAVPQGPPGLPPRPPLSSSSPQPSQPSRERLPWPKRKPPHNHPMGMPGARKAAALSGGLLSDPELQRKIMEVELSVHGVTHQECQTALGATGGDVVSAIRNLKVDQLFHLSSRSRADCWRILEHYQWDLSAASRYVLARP

[17] = biological target: T2, Non-receptor tyrosine-protein kinase TNK1 (Homo sapiens); settings: at 1 µM
[18] = biological target: Activated CDC42 kinase 1 (Homo sapiens) (UniProt Q07912); settings: at 0.1 µM
[19] = biological target: Activated CDC42 kinase 1 (Homo sapiens) (UniProt Q07912); settings: at 1 µM
[20] = biological target: High affinity nerve growth factor receptor (Homo sapiens) (UniProt P04629); settings: at 0.1 µM;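 also: each value is a mean of replicate percent inhibition readings against TRKA kinase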

Sequence of Proto-oncogene tyrosine-protein kinase receptor Ret (Homo sapiens), P07949 [Y791F] (P07949 whole entry Y791F): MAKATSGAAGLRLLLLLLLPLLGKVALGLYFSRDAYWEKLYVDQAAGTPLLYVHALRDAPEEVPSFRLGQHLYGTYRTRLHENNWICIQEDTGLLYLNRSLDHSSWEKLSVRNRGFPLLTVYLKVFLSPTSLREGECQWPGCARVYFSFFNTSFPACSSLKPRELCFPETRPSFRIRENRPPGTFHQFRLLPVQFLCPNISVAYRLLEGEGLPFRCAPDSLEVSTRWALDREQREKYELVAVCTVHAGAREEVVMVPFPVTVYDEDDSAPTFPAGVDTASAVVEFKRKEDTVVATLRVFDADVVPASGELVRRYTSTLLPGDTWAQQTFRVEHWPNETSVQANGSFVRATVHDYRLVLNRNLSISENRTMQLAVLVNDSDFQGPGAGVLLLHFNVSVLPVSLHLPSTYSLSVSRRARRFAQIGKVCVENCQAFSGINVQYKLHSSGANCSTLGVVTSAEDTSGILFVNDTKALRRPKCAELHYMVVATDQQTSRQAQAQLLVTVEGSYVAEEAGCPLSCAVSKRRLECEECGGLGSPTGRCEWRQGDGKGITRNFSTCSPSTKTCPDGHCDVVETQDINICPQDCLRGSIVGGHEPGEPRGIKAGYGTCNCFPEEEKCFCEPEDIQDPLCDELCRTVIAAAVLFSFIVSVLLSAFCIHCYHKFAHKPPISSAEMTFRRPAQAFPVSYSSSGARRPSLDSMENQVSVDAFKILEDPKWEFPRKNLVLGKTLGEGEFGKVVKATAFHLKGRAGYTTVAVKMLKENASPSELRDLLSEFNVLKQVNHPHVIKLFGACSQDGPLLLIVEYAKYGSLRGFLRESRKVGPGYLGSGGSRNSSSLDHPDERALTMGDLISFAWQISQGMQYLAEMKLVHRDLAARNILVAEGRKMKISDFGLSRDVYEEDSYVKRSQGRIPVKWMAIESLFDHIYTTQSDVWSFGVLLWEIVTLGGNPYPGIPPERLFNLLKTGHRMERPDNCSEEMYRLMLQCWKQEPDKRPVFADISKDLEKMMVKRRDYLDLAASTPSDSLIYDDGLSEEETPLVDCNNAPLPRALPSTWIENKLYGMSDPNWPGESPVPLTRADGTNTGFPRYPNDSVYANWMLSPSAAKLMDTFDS

Compound	inhibition [1]	inhibition [2]	inhibition [3]	inhibition [4]	inhibition [5]	inhibition [6]	inhibition [7]	inhibition [8]	inhibition [9]	inhibition [10]	inhibition [11] [%]	inhibition [12]	inhibition [13]	inhibition [14]	inhibition [15]	inhibition [16]	inhibition [17]	inhibition [18]	inhibition [19]	inhibition [20]
Nc1ncnc2occ(-c3ccc(NC(=O)Nc4cc(C(F)(F)F)ccc4F)cc3)c12	85.5% and 86.1%	6.58% and -2.93%	12.2% and 2.9%	4.91% and 3.1%	28.1% and 13.7%	10.1% and 1.77%	48.3% and 31.9%	0.41% and -0.6%	0.84% and 0.62%	-4.8% and -1.07%	-9.91	3.07% and -2.99%	5.25% and -1.81%	63.7% and 59.4%	79% and 80.6%	10.7% and 2.54%	50% and 25.8%	1.25% and -0.32%	2.06% and -0.97%	57.1% and 36.6%
CN(C)CCNC(=O)Nc1ccc(N(C)c2ccnc(Nc3ccc(CS(C)(=O)=O)cc3)n2)cc1	23.3%	3.87%	7.76%	15.3%	78%	4.55%	14.4%	-2.02%	-0.56%	-4.06%	-4.22	5.73%	14.7%	2.91%	12.6%	12.7%	47.1%	1.49%	4.15%	1.76%
CS(=O)(=O)CCNCc1ccc(-c2ccc3ncnc(Nc4ccc(OCc5cccc(C(F)(F)F)c5)cc4)c3c2)o1	6.5%	-1.41%	3.05%	6.2%	8.72%	9.03%	15.8%	-3.48%	-3.22%	-1.19%	-0.03	6.62%	4.52%	3.37%	4.84%	0.64%	5.33%	0.49%	0.96%	2.16%
CS(=O)(=O)CCNCc1ccc(-c2ccc3ncnc(Nc4ccc(OCc5ccccc5)cc4)c3c2)o1	9.58%	2.59%	3.8%	1.11%	8.89%	9.13%	12.5%	-0.68%	2.59%	1.7%	-0.71	1.49%	7.43%	1.24%	4.15%	3.51%	16.6%	1.73%	2.69%	1.91%
O=C(Nc1n[nH]c2nnc(-c3cccnc3)cc12)C1CC1	3.64%	-2.07%	-3.95%	-0.02%	1.38%	0.98%	2.5%	2.39%	0.54%	1.35%	0.88	0.17%	3.48%	1.38%	1.88%	-1.13%	0.09%	0.32%	1.68%	0.12%
COc1ccc(-c2nn3ncccc3c2-c2ccnc(Nc3ccc(F)c(F)c3)n2)cc1	19.1%	1.18%	2.96%	6.57%	9.74%	3.58%	19.4%	-2.81%	1.37%	-2.45%	-2.02	6.05%	7.67%	3.17%	7.31%	4.48%	9.68%	1.57%	4.87%	1.54%
COc1c(C(N)=O)cc(-c2ccc(Cl)cc2)cc1-c1ccc(S(N)(=O)=O)cc1	7.43%	6.88%	6.97%	12.2%	14.6%	10.9%	14.6%	-1.8%	-2.15%	1.78%	4.05	7.49%	3.79%	5.29%	7.54%	2.66%	3.9%	1.22%	3.03%	4.76%
CNC(=O)c1ncccc1Nc1nc(Nc2cc3c(cc2OC)CCCN3C(=O)CN(C)C)nc2[nH]ccc12	27.1%	-2.25%	6.45%	83.4%	87.7%	0.68%	8.9%	0.09%	-0.71%	-1.3%	1.95	5.55%	7.76%	1.81%	-0.04%	50%	73%	2.4%	10.8%	5.07%
c1cnn2ncc(-c3ccnc(NCCCN4CCOCC4)n3)c2c1	0.64%	7.49%	0.88%	5.24%	8.64%	2.26%	5.93%	0.14%	1.41%	-6.13%	0.5	2.64%	3.12%	2.79%	3.09%	1.04%	-1.51%	0.23%	-0.49%	2.69%
N#Cc1cccc(Nc2ncc(-c3ccccc3)o2)c1	10.8%	-0.08%	-1.06%	2.33%	3.19%	6.64%	19.9%	2.21%	2.55%	1.05%	-0.14	1.29%	2.29%	0.48%	2.45%	2.36%	15.4%	0.46%	0.86%	-0.7%
CC1=C(C(=O)Nc2ccc3[nH]nc(C)c3c2)C(c2ccc(C(F)(F)F)cc2)CC(=O)N1 (stereo not given)	38.1%	5.1%	23.9%	4.15%	17.6%	1.6%	22.7%	0.76%	-1.98%	-4.6%	-0.48	4.4%	8.29%	1.71%	6.96%	6.09%	31.3%	3.49%	27.4%	4.41%
CCN1CCC(C(=O)Nc2n[nH]c3nnc(-c4cccc(F)c4F)cc23)CC1	3.53%	0.53%	0.25%	-1.03%	3.74%	-1.14%	-2.38%	1.44%	2.12%	0.98%	0.2	-1.63%	0.37%	1.84%	2.91%	1.54%	0.05%	-0.13%	0.07%	1.95%
CNC(=O)c1cncc(/C=C/c2ccccc2C)c1	12.3%	1.43%	5.25%	4.35%	5.86%	8.47%	13.7%	1.18%	0.97%	-0.75%	-0.24	6.1%	16.4%	1.59%	-0.24%	3.86%	20.7%	1.54%	8.09%	3.97%
